PubChem BioAssay (Tox21)
Activity calls are given as the source filed them. Calls follow the shape of the dose curve; as a rule, active = well fitted curve in the direction sought with a large enough effect in the repeat runs; inconclusive = weak or mixed curves; inactive = flat fitted curve, though single readings scatter.

Experiment: qHTS assay to test for compound auto fluorescence at 460 nm (blue) in HepG2 cells (AID 720687)
Conditions: autofluorescence 405/460 nm, 1 h; series mostly up to 91.3 µM; fluorescence, % of fluorescent control: at the top concentration
Source text: U.S. Tox21 Program National Center for Advancing Translational Sciences [NCATS] NIH Chemical Genomics Center [NCGC] U.S. Environmental Protection Agency [EPA] National Institutes of Environmental Health Sciences [NIEHS] National Toxicology Program [NTP] U.S. Food and Drug Administration [FDA] Tox21 Assay Overview: Compound auto fluorescence often interferes with screening of the compound library against various biological targets and signaling pathways. Some of these compounds may have fluorophoric properties. Such properties may interfere with the assay outputs resulting in false positives and/or negatives. To decrease such complications and ensure the compound activities are relevant in terms of biological response, the Tox21 10K compound library was screened for auto fluorescence. From the fluorophores used as reporter signals in our screening assays, the auto fluorescence equivalencies of compounds against three fluorophores have been evaluated: Triamterene, Fluorescein and Rose Bengal sodium for blue, green and red fluorescence, respectively. The fluorescence intensities were measured using Excitation/Emission wavelengths at 405/460nm, 485/535nm and 540/590nm for blue, green and red labels, respectively. This assay includes the blue fluorescence data.
Tox21 Assay Protocol Summary: 2,000 HepG2 cells in 5 uL of culture medium (MEM containing 10% FBS) per well were dispensed into black wall/clear bottom 1536-well plates using a Multidrop Combi Dispenser (ThermoFisher Scientific, Waltham, MA). The assay plates were incubated overnight at 37 C to allow cell attachment to the well bottom, followed by the transfer of 23 nL compound or DMSO vehicle by a pintool work station (Kalypsys , San Diego, CA). After the assay plates were incubated for 1 hr at 37 C and 5% CO2, fluorescence intensities in the assay plates were measured by an Envision (PerkinElmer, Shelton, CT) plate reader using three labels for measuring blue, green and red fluorescence at […] 460, 535 and 590 nm respectively.
% is scaled to controls: 0 for no effect and ±100 for the full control effect.

| SMILES | fluorescence, % of fluorescent control | Potency |
| --- | --- | --- |
| O=C(O)c1cccc(Cl)n1 | -0.0067% (inactive) | – |
| CC(=O)Nc1ccc(O)cc1 | – | inactive |
| C=CC(=O)OCCC#N | -0.0298% (inactive) | – |
| C[Si](C)(C)Cl | -0.0014% (inactive) | – |
| CN(C)c1ccc(N=Nc2ccccc2C(=O)O)cc1 | -0.284% (inactive) | – |
| NC(=O)C(=O)N/N=C/c1ccc([N+](=O)[O-])o1 | -0.0419% [at 46 µM] (inactive) | – |
| CC1=C(/C=C/C(C)=C/C=C/C(C)=C/C(=O)Nc2ccc(O)cc2)C(C)(C)CCC1 | – | inactive |
| C1CC(COCC2CO2)CCC1COCC1CO1 (stereo not given) | -0.272% (inactive) | – |
| Cc1c(C)n(Cc2ccccc2)c2ccc(C(=O)OCCN(C)C)cc12 | 0.0306% [at 46 µM] (inactive) | – |
| CC1(C)C(=O)N(Br)C(=O)N1Br | -0.11% (inactive) | – |
| CCCSS/C(CCO)=C(\C)N(C=O)Cc1cnc(C)nc1N | -0.154% [at 46 µM] (inactive) | – |
| CCCOc1sc(C(=O)N2CCC(c3cc(CN)ccc3F)CC2)c(C)c1Br | -0.481% (inactive) | – |
| CN1CCN(C2Cc3ccccc3Sc3ccc(Cl)cc32)CC1 (stereo not given) | -0.0227% [at 46 µM] (inactive) | – |
| COc1cccc(CCc2ccccc2OCC(CN(C)C)OC(=O)CCC(=O)O)c1 (stereo not given) | -0.159% [at 46 µM] (inactive) | – |
| CCN(CC)CCNc1ccc(CO)c2sc3ccccc3c(=O)c12 | -0.35% [at 46 µM] (inactive) | – |
| O=C1NCCN1CCN1CCC(c2cn(-c3ccc(F)cc3)c3ccc(Cl)cc23)CC1 | – | inactive |
| c1cc(OCC2CO2)cc(OCC2CO2)c1 (stereo not given) | -0.0574% (inactive) | – |
| Cc1cn[nH]c1 | 0.0014% [at 46 µM] (inactive) | – |
| NCCCC(O)(P(=O)(O)O)P(=O)(O)O | 0.0234% [at 46 µM] (inactive) | – |
| CCCCCCC(C)OC(=O)COc1nc(F)c(Cl)c(N)c1Cl (stereo not given) | 0.0453% (inactive) | – |

| SMILES | fluorescence, % of fluorescent control | Potency |
| --- | --- | --- |
| COc1cc(C=C2CCC/C(=C\c3ccc(O)c(OC)c3)C2=O)ccc1O | 0.655% [at 46 µM] (inactive) | – |
| CCC(C)c1cc([N+](=O)[O-])cc([N+](=O)[O-])c1OC(=O)OC(C)C (stereo not given) | -0.587% (inactive) | – |
| O=C(O)CCn1c2c(c3ccccc31)C[C@H](NS(=O)(=O)c1ccc(F)cc1)CC2 | 0.0719% [at 46 µM] (inactive) | – |
| CN(Cc1cc(Br)cc(Br)c1N)C1CCCCC1 | 0.161% [at 46 µM] (inactive) | – |
| CCCCCCCC/C=C\CCCCCCCC(=O)OCCOC(=O)CCCCCCC/C=C\CCCCCCCC | 0.0331% [at 95.7 µM] (inactive) | – |
| CO[C@H]1C=CO[C@@]2(C)Oc3c(C)c(O)c4c(O)c(cc(O)c4c3C2=O)NC(=O)/C(C)=C\C=C/[C@H](C)[C@H](O)[C@@H](C)[C@@H](O)[C@@H](C)[C@H](OC(C)=O)[C@@H]1C | – | inactive |
| COC(=O)C1=C(C)NC(C)=C(C(=O)OCCCN2CCC(c3ccccc3)(c3ccccc3)CC2)C1c1cccc([N+](=O)[O-])c1 (stereo not given) | 0.0069% [at 46 µM] (inactive) | – |
| CCCCCCCC/C=C/CCCOC(C)=O | 0.0122% (inactive) | – |
| C=CC(=C)CCC=C(C)C | -0.451% (inactive) | – |
| CCCCCCCCCCCCCC[n+]1ccccc1 | -0.173% (inactive) | – |
| c1ccc(Sc2ccccc2)cc1 | -0.158% (inactive) | – |
| CC(=O)Oc1ccc(C2(c3ccc(OC(C)=O)cc3)C(=O)Nc3ccccc32)cc1 | – | inactive |
| CCCCCCCCCCCCN(CCO)CCO | 0.0269% (inactive) | – |
| ClC/C=C\CCl | 0.0308% [at 95.7 µM] (inactive) | – |
| O=C1Nc2ccc(Cl)cc2[C@@](C#CC2CC2)(C(F)(F)F)O1 | -0.0489% [at 46 µM] (inactive) | – |
| O=C(Nc1ccc(Cl)cc1)Nc1ccc(Cl)c(C(F)(F)F)c1 | -0.0122% [at 46 µM] (inactive) | – |
| O=S(=O)(O)CCCN1CCOCC1 | 0.071% (inactive) | – |
| S=C(SSSSSSC(=S)N1CCCCC1)N1CCCCC1 | 0.0837% [at 18.6 µM] (inactive) | – |
| Clc1ccc(C(c2ccccc2Cl)C(Cl)Cl)cc1 (stereo not given) | – | inactive |
| CCN(CC)CCCN(c1ccccc1)C1Cc2ccccc2C1 | -0.0168% [at 46 µM] (inactive) | – |
